Screening data from PubChem.
p53null 39C kill: kills p53 null cells at the nonpermissive temperature | AID 904 | hit rate 0.97% among 55,000 | Potency, µM (series often up to 46.1 µM), for inactives: top-dose activity, negative = cell killing, most hits filed as cytotoxic | H1299 p53-null (neo) cells, 39C, ATPlite viability, 24 h;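 also: potency is read from the fitted curve at half-maximal effect; 0% = DMSO only and -100% = full killing by 100 µM tamoxifen; nearly all actives have a fitted effect of over 50% in size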
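Luminescent ATP signal reported cell survival after H1299 lines (neo, p53 null; or p53 A138V) received up to 46 uM compound and 24 hr incubation at 39C.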
OvCa metastasis: inhibitors of ovarian cancer cell adhesion and invasion in omental model | hit rate 0.1% among 46,000 | AID 1963576 | Potency, µM (doses to about 45.8 µM), without a hit: at the highest dose activity change, negative = inhibition, usual class: inhibitors | SKOV3ip1-GFP adhesion/invasion on 3D omental model, fluorescence;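 also: potency is read from the fitted curve at half-maximal effect; plate controls were DMSO wells for no effect and tomatine positive control wells for full effect; nearly all actives have a fitted effect of over 65% in size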
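Primary human omental fibroblast/mesothelial 3D culture pre-formed 48 h. SKOV3ip1-GFP cells added with compounds (0.36-46 umol/L), incubated 2 h RT/16 h 37 C, fixed; GFP cells quantified at 488/509 nm.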
mTORC1 inh: reduces mTORC1 signaling in Tsc2 and p53 null MEF cells | Tsc2-/- p53-/- MEF, phospho-rpS6 immunofluorescence/PI, 24 h | Potency, µM (doses to about 38.3 µM), for the others: at the top dose activity change, negative = inhibition, usual class: inhibitors | hit rate 0.78% among 44,000 | AID 493208;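 also: potency is read from the fitted curve at half-maximal effect; plate controls were DMSO for no effect and rapamycin for full effect; nearly all actives have a fitted effect of over 50% in size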
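Tsc2-/-, p53-/- mouse embryonic fibroblasts (empty-vector line) exposed to compound 24 hrs at 37 C, fixed, immunostained for phospho-rpS6 and counterstained with propidium iodide. Acumen laser scanning gives % positive cells from Alexa 488/PI ratio, thresholded using 7.5 nM rapamycin; PI count gives viability.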
PMP22 txn: modulators of PMP22 gene transcription in S16 Schwann cells; S16 Pmp22-F2sN Schwann cells, FLuc/NLuc coincidence luminescence, 24 h; Potency, µM (doses to about 57.5 µM), for the others: at the top dose activity change, negative = inhibition, most hits filed as inhibitors; hit rate 2% among 43,000; active = clear falling dose curves in both reporters; inconclusive = both reporters move, but less clearly or upward; inactive = either reporter flat; the % is the NLuc reporter signal; also: potency is read from the fitted curve at half-maximal effect; % is scaled to controls: 0 for no effect and ±100 for the full control effect
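Schwann cells carrying the coincidence reporter were exposed to library compounds for 24 h at 37C, then lysed and read for FLuc and, after quenching, NLuc luminescence on a CCD imager.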
S16 F2sN tox: toxic to S16 Pmp22-F2sN Schwann cells | Potency, µM (highest dose often 57.5 µM), without a hit: at the top dose activity change, negative = cytotoxicity, most hits filed as cytotoxic | hit rate 0.48% among 43,000 | AID 1508642 | S16 Pmp22-F2sN Schwann cells viability, CellTiter-Glo, 24 h; also: potency is read from the fitted curve at half-maximal effect; % is scaled to controls: 0 for no effect and ±100 for the full control effect; nearly all actives have a fitted effect of over 65% in size
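S16 Schwann cells carrying the Pmp22-F2sN reporter, seeded in 1536-well format, were exposed to library compounds for 24 h at 37C. Viability was read as CellTiter-Glo luminescence after 15 min at room temperature.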
p53null 32C tox: p53 null cell cytotoxicity, permissive temperature | AID 903 | Potency, µM (top dose mostly 46.1 µM), without a hit: top-dose activity change, negative = cytotoxicity, actives largely listed as cytotoxic | H1299-neo p53 null cells, ATP luminescence, 24 h, 32C | hit rate 0.62% among 55,000;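 also: potency is read from the fitted curve at half-maximal effect; 0% = DMSO only and -100% = full killing by 100 µM tamoxifen; nearly all actives have a fitted effect of over 55% in size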
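H1299-neo, 600 cells/well; overnight 37C; cpd up to 46 uM, 24 h at 32C; ATPlite luminescence after 20 min RT; normalized to DMSO (0%) and tamoxifen 100 uM (100% kill); Hill-fit AC50.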
NLuc sat counter: inhibits NanoLuc at saturating substrate, PMP22 counter-screen; shares compounds with PMP22 txn; Secreted NLuc enzyme (filtered S16 cell medium), Nano-Glo luminescence; Potency, µM (doses to about 57.5 µM), without a hit: at the top dose activity change, negative = inhibition, most hits filed as inhibitors; hit rate 4% among 690; also: potency is read from the fitted curve at half-maximal effect; % is scaled to controls: 0 for no effect and ±100 for the full control effect
NLuc Km counter: counter-screen for PMP22 expression modulators: NanoLuc inhibition at Km | shares compounds with PMP22 txn | hit rate 5% among 690 | secreted NLuc enzyme, coelenterazine luminescence, Km conditions | Potency, µM (doses to about 57.5 µM), without a hit: top-dose activity change, negative = inhibition, usual class: inhibitors; also: potency is read from the fitted curve at half-maximal effect; % is scaled to controls: 0 for no effect and ±100 for the full control effect
FLuc counter: counter-screen for PMP22 expression modulators: firefly luciferase inhibition | AID 1508640 | shares compounds with PMP22 txn | 690 tested, under 10 active | Potency, µM (titrated, usually from 57.5 µM), for inactives: top-dose activity, negative = inhibition, usual class: inhibitors | purified P. pyralis FLuc, luminescence, 10 min; also: % of control where 0% means no effect
Target sequence (P08659 whole entry, looked up): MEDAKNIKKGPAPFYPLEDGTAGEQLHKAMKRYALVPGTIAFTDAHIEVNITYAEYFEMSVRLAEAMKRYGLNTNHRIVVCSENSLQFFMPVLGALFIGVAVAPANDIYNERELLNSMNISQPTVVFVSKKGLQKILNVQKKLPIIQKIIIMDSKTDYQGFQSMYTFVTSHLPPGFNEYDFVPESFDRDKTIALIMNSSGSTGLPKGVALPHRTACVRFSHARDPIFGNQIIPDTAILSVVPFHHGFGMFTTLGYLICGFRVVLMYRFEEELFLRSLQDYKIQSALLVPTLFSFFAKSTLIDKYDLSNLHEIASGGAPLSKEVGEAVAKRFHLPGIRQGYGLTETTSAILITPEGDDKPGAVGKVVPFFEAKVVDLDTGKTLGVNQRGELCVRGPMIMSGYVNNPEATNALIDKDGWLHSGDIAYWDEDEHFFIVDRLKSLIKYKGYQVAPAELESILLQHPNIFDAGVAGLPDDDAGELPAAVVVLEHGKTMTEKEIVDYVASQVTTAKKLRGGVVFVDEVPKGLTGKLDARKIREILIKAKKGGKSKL
S16 F2sN tox cnf: confirmation of cytotoxicity in S16 Pmp22-F2sN Schwann cells (luciferase reporters placed in the Pmp22 gene); Potency, µM (highest dose often 57.5 µM), without a hit: top-dose activity change, negative = viability loss, usual class: cytotoxic; hit rate 7% among 690; S16 Schwann cells viability, CellTiter-Glo ATP luminescence, 24 h; shares compounds with PMP22 txn; AID 1508641; also: potency is read from the fitted curve at half-maximal effect; % is scaled to controls: 0 for no effect and ±100 for the full control effect
PMP22 txn cnf: PMP22 transcription modulation, confirmatory; shares compounds with PMP22 txn; S16 Schwann cells Pmp22-F2sN, dual luciferase, 24 h; Potency, µM (titrated, usually from 57.5 µM), for the others: at the highest dose activity change, negative = inhibition, actives largely listed as inhibitors; hit rate 22% among 690; AID 1508646; active = clear falling dose curves in both reporters; inconclusive = both reporters move, but less clearly or upward; inactive = either reporter flat; the % is the FLuc reporter signal; also: potency is read from the fitted curve at half-maximal effect
PMP22 prot conf: rat PMP22 protein level modulation, confirmatory; shares compounds with PMP22 txn; S16 Schwann cells Pmp22-HiBiT, luminescence, 48 h; Potency, µM (highest dose often 27.9 µM), without a hit: at the highest dose activity change, negative = inhibition, hits mostly inhibitors; 95 tested, under 10 active; AID 1508647
Target sequence (P25094 whole entry, looked up): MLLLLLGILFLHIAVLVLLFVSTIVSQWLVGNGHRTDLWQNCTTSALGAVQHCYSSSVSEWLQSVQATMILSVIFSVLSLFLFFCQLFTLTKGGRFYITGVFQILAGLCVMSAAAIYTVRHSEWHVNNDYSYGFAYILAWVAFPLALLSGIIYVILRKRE
Numbers without * were called inactive; i = inactive; ? = inconclusive; . = no result given; [ ] = remark or other dose. Most compounds without a hit are left out; they make up all but 3% or so of the library. Unless noted, calls follow the shape of the dose curve; as a rule, active = well fitted curve in the direction sought with a large enough effect; inconclusive = small, poorly fitted or top-dose-only effect, or another doubt; inactive = no such curve, though single readings can be large; an effect the other way counts as inactive or inconclusive.

SMILES | p53null 39C kill | OvCa metastasis | mTORC1 inh | PMP22 txn | S16 F2sN tox | p53null 32C tox | NLuc sat counter | NLuc Km counter | FLuc counter | S16 F2sN tox cnf | PMP22 txn cnf | others
Cc1cc(C)c(NC(=O)Cn2c(=O)n(Cc3ccc4c(c3)OCO4)c(=O)c3ccccc32)c(C)c1 | -11% | i | 4% | ? | -6% | 4% | . | . | . | . | .
Cc1cccc(Nc2c3c(nc4nncn24)CCC3)c1C | -19% | -21% | 2% | ? | -2% | -4% | ? | 9% | -6% | 3% | ? | PMP22 prot conf=2%
Cc1cccc(C2C=C(c3ccc(F)cc3)Nc3nc4ccccc4n32)c1 (stereo not given) | ? | 4% | -1% | ? | -27% | ? | . | . | . | . | .
Cc1cccc(OCC(=O)Nc2ccc3c(c2)N(C)C(=O)c2ccccc2S3)c1 | 6% | ? | -13% | ? | ? | 14% | . | . | . | . | .
Cc1cc(N2CCN(c3cccc(C(F)(F)F)c3)CC2)n2nc(-c3ccccc3C)nc2n1 | -14% | i | -5% | 16µM* | 2% | -6% | ? | -19% | -10% | -6% | ?
CCc1ccc(OCC(=O)Nc2ccc(Cl)c(-c3nc4cc(C)cc(C)c4o3)c2)cc1 | 28% | i | -10% | . | . | -10% | . | . | . | . | .
Cn1cc(-c2[nH]c3cc(NC(=O)[C@H](N)C4CCCCC4)cc4c3c2C=NNC4=O)cn1 | . | 22% | . | . | . | . | . | . | . | . | .
COc1ccc(Nc2nc3c(S(=O)(=O)c4ccc(C)cc4)nnn3c3ccsc23)cc1Cl | ? | -3% | -1% | 9µM* | -9% | -11% | -6% | -15% | -1% | ? | ?
CCCCNC(=O)c1ccc(-c2nc(CS(=O)(=O)c3ccc(C)cc3)c(C)o2)cc1 | -16% | 0% | -6% | ? | -3% | 12% | . | . | . | . | .
CC(=O)N1CCc2c(sc(NC(=O)CSc3ccccc3)c2-c2nc3ccccc3s2)C1 | 12% | i | -19% | 4µM* | ? | 8% | ? | ? | -4% | ? | 13µM* | PMP22 prot conf=?
Cn1c(=O)oc2cc(S(=O)(=O)N3CCCC(C(=O)N4CCN(c5cccc(Cl)c5)CC4)C3)ccc21 (stereo not given) | -6% | -2% | -1% | 13µM* | -27% | 12% | -7% | -2% | 7% | -6% | 17µM* | PMP22 prot conf=?
O=C(O)C1=NC(C(=O)O)CC(C=CN2c3cc(O)c(OC4OC(CO)C(O)C(O)C4O)cc3CC2C(=O)O)=C1 (stereo not given) | . | -15% | . | . | . | . | . | . | . | . | .
COc1ccc(Nc2nc3c(S(=O)(=O)c4ccccc4)nnn3c3ccc(Cl)cc23)cc1 | -25% | 1% | -9% | 8.9µM* | ? | ? | 0% | 5% | 1% | ? | 14µM* | PMP22 prot conf=?
CN(C)C(=O)c1ccc(S(=O)(=O)c2ccc(NC(=O)[C@@](C)(O)C(F)(F)F)c(Cl)c2)cc1 | . | -12% | . | . | . | . | . | . | . | . | .
C[C@H](NC(=O)C(C#N)=Cc1cccc(Br)n1)c1ccccc1 | . | -24% | . | . | . | . | . | . | . | . | .
FC(F)(F)c1ccc(Nc2nc3ccc(Oc4ccnc(-c5ncc(C(F)(F)F)[nH]5)c4)cc3[nH]2)cc1 | . | 18% | . | . | . | . | . | . | . | . | .
CC(C)c1cc(C(=O)N2Cc3ccc(CN4CCN(C)CC4)cc3C2)c(O)cc1O | . | 5% | . | . | . | . | . | . | . | . | .
CC(=O)c1ccc(S(=O)(=O)Nc2ccc(-c3ccc(N4CCCCCC4)nn3)cc2)cc1 | ? | 3% | 4% | . | . | -22% | . | . | . | . | .
CC1=Nc2cc(C(=O)N3CCCCC3)ccc2Sc2ccc(C)cc21 | -4% | i | -4% | -26% | 13% | 11% | . | . | . | . | .
Cc1nnc(N2CCCC(C(=O)NCc3ccccc3)C2)c2nn(-c3ccccc3)c(C)c12 (stereo not given) | 2% | i | -2% | -5% | -4% | 0% | . | . | . | . | .
FC(F)c1nc2ccccc2n1-c1nc(N2CCOCC2)nc(N2CCOCC2)n1 | . | 9% | . | . | . | . | . | . | . | . | .
CCOC(=O)c1cc2c(=O)n3ccccc3nc2n(CC(C)C)c1=NC(=O)COc1ccc(Cl)cc1 | -8% | -8% | 2% | 16µM* | -6% | -2% | -15% | 1% | -4% | -26% | ?
COc1cc(C)c(Sc2cnc(NC(=O)c3ccc(CNC(C)C(C)C)cc3)s2)cc1C(=O)N1CCN(C(C)=O)CC1 (stereo not given) | . | -10% | . | . | . | . | . | . | . | . | .
O=C(NCCCN1CCN(c2ccc(F)cc2)CC1)c1cc2c(Cl)nc3ccccc3c2s1 | -24% | 4% | -3% | 14µM* | 16% | 0% | -13% | -11% | 1% | -19% | ? | PMP22 prot conf=11%
Cc1cc(C)c(Nc2ncnc3c2cnn3C)c(C)c1 | 10% | 3% | ? | ? | ? | 12% | -8% | -1% | 4% | -13% | -5%
Cc1cccc(N2CCN(C(=O)C3CCCN(S(=O)(=O)c4ccc5c(c4)oc(=O)n5C)C3)CC2)c1C (stereo not given) | 4% | 28% | -5% | 11µM* | -20% | 8% | -13% | -2% | -6% | -24% | ? | PMP22 prot conf=?
CCOc1cc(C(Nc2cc(C)ccn2)c2ccc3cccnc3c2O)ccc1OC (stereo not given) | ? | i | ? | 10µM* | ? | ? | ? | 17µM* | -1% | ? | ?
Cc1c(C(=O)OC2CCCCC2)[nH]c2c1C(=O)CC(c1ccccc1)C2 (stereo not given) | -10% | -6% | -18% | 13µM* | 3% | -13% | -4% | 1% | 0% | -10% | ?
Cc1cc(N2CCCCC2)nc2ccc(NC(=O)c3ccc(F)cc3)cc12 | . | -9% | 0% | -52% | -8% | . | . | . | . | . | .
c1cc(N[C@@H]2CCNC2)nc(-c2cnc3ccc(-c4cn[nH]c4)cn23)c1 | . | 3% | . | . | . | . | . | . | . | . | .
